Results reported in PubChem BioAssay AID1903 (Southern Research Specialized Biocontainment Screening …, 2009).
Hit rate of the full screen: of about 310,000 compounds, about 1,200 (0.39%) were called active. No rule for the calls is given here. Not all results are given here. Measured potencies and affinities stand elsewhere.

molecular target: Large T antigen (Simian virus 40) (UniProt P03070); test: TAg ATPase/helicase activity blockers – biochemical (AID 1903); details: SV40 large T antigen ATPase/helicase inhibition assay; at 20 µM; active compounds read high
Sequence (P03070 whole entry, looked up): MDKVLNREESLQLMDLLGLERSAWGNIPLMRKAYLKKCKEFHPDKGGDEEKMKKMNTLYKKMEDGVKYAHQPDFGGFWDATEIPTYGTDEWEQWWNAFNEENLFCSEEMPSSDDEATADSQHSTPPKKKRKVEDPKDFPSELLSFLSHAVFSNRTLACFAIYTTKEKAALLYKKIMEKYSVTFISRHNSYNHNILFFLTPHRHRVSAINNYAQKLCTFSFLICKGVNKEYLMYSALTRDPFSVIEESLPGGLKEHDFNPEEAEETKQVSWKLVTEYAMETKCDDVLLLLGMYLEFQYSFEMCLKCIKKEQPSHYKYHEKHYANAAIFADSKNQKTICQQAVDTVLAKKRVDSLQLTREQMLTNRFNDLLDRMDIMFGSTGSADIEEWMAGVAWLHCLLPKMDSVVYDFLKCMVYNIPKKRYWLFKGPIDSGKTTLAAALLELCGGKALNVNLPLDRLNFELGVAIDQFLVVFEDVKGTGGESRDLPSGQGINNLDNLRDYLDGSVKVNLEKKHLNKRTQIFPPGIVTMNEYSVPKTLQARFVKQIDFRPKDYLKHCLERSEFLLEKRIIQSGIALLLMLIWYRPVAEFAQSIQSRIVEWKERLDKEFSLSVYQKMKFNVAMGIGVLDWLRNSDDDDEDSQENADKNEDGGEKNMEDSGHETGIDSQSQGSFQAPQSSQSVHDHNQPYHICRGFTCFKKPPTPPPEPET

inhibition, inactive:
N#C/C(=C\c1coc2ccccc2c1=O)C(N)=S 11.5%
O=C1NN(c2ccccc2)C(=O)/C1=C\c1coc2ccc(O)cc2c1=O 51.3%
COc1ccc(CCNC(=O)C/C(C)=N/NC(=O)C23CC4CC(CC(C4)C2)C3)cc1OC 5.44%
COc1ccc(NC(=O)CC2C(=O)N(Cc3ccco3)C(=S)N2C(C)C)cc1 (centres undefined) 12%
COc1ccc(-n2c(C)cc(/C=C3\SC(=S)N(Cc4ccco4)C3=O)c2C)cc1 2.87%
COC(=O)C1=C(C)N(Cc2ccco2)C(=O)/C1=C\c1ccc([N+](=O)[O-])cc1 31.3%
COC(=O)C1=C(C)N(Cc2ccco2)C(=O)/C1=C\c1ccc(N(C)C)cc1 3.05%
COc1ccc(N2C(=O)CC(c3cc(OC)c(OC)c(OC)c3)CC2=O)cc1 8.69%
COC(=O)c1nn(-c2nc(-c3ccc(OC)c(OC)c3)cc(C(F)(F)F)n2)cc1[N+](=O)[O-] 9.35%
COc1ccc(Sc2ccc(/C=C3\C(=O)NN(c4ccccc4)C3=O)o2)cc1 32.2%
N=C1/C(=C\c2ccc(-c3cc(Cl)cc(Cl)c3)o2)C(=O)N=C2SC=C(c3ccccc3)N12 -1.62%
N=C1/C(=C\c2ccc(-c3cccc(Cl)c3)o2)C(=O)N=C2SC=C(c3ccccc3)N12 7.39%
O=C1NN(c2cccc(Br)c2)C(=O)/C1=C/c1ccc(-c2cc([N+](=O)[O-])ccc2O)o1 38.2%
COC(=O)c1ccc(N2NC(=O)/C(=C/c3ccc(-c4ccc(Cl)c(C(=O)O)c4)o3)C2=O)cc1 37%
O=C1NN(c2ccccc2)C(=O)/C1=C/c1ccc(Sc2ccc(Cl)cc2)o1 11.2%
O=C1NN(c2ccc(Cl)c(Cl)c2)C(=O)/C1=C/c1ccc(-c2ccccc2C(=O)O)o1 28.4%
Cc1ccc(Sc2ccc(/C=C3/C(=O)NN(c4ccccc4)C3=O)o2)cc1 20.1%
COc1ccccc1N1CCN(CC(O)c2ccccc2)CC1 (centres undefined) -5.22%
CC(=O)Nc1nc2ccc(S(=O)(=O)N3CCCCC3)cc2s1 11.1%
CCSC1=NCCN1S(=O)(=O)c1ccc(NC(C)=O)cc1 4.92%
CN(C(=O)c1ccc2c(c1)CCN2S(C)(=O)=O)c1ccccc1 -0.23%
Cc1cc(C)c2c(=O)[nH]c(SCc3ccccc3C)nc2n1 1.53%
CCC(=O)Oc1ccc(C(=O)Nc2cccc(NC(=O)c3ccco3)c2)cc1 -2.07%
Cc1ccc(OCC(=O)Nc2ccc(F)cc2)c([N+](=O)[O-])n1 6.19%
Cc1ccc(NC(=O)C2CCN(S(=O)(=O)c3cnc[nH]3)CC2)cc1C 12%
COc1ccccc1OCC(=O)Nc1nonc1NC(=O)COc1ccccc1OC 11.7%
CC(=O)Nc1ccc(N2CC(C)(C)C2=O)cc1 14.5%
COc1ccc(F)cc1S(=O)(=O)N1CCCC(C)C1 (centres undefined) 4.43%
OCCC1CN(Cc2cccc(C(F)(F)F)c2)CCN1Cc1ccccc1 (centres undefined) 5.73%
O=Cc1ccc(-c2cccc(C(=O)O)c2)o1 8.85%
O=C1NN(c2ccccc2)C(=O)/C1=C/c1ccc(Sc2cccc3ccccc23)o1 9.56%
CCSc1ccccc1C(=O)N1CCN(c2ccccc2F)CC1 4.24%
CC(C)c1ccc(C2/C(=C(\O)c3ccc4c(c3)OCCO4)C(=O)C(=O)N2CCN2CCOCC2)cc1 (centres undefined) 10.8%
Cc1ccc2nc(/C(C#N)=C/c3ccc(O)c(O)c3)[nH]c2c1 36.8%
N#C/C(=C\c1ccncc1)c1nc2ccccc2[nH]1 -51.6%
Cn1c(CSCc2ccc(F)cc2)nnc1SCC(=O)N1CCN(c2ccccc2)CC1 29.3%
CC1=CN2C(=NC(=O)CC2(C)C(=O)N(CC(=O)NC2CCCC2)Cc2ccccc2)C=C1 (centres undefined) 3.88%
Oc1ccc(Nc2nc(-c3ccc4ccccc4c3)cs2)cc1 35.8%
CCCc1cc(=O)[nH]c(Nc2ccc(Cl)cc2)n1 16.6%
COc1c(CC=C(C)C)c(O)cc2oc(=O)c3c4ccc(O)cc4oc3c12 21.6%
Cc1c(O)c2ccccc2oc1=O 8.49%
O=C1C=C(NC2CC2)C2(CCCCC2)O1 6.12%
C=CCN1C(=O)C2C3C=CC(C2C1=O)C1C2C(=O)N(CC=C)C(=O)C2C31 (centres undefined) 0.93%
Cc1oc2cc(O)ccc2c(=O)c1-c1cnn(-c2ccccc2)c1 1.6%
Cc1oc2c(C)c(O)ccc2c(=O)c1-c1cnn(-c2ccccc2)c1 12.9%
CC(C)N1C(=O)CCC1C(=O)NCc1ccco1 (centres undefined) 10.9%
CCOC(=O)C1=C(CC)Nc2ccccc2N=C1NC(=O)Cn1cnc2ccccc2c1=O -2.64%
S=C(NCC1CCCO1)N1CCN(c2ccccc2)CC1 (centres undefined) 8.18%
CC(C)(C)OC(=O)NCCCC[C@H](NC(=O)c1nc[nH]c1C(=O)NC1CCN(C(=O)OC(C)(C)C)CC1)C(=O)OC(C)(C)C 3.23%
O=[N+]([O-])c1cccc(-c2ncc3ccccn23)c1 -2.83%
Nc1c(-c2cccc([N+](=O)[O-])c2)nc2ccccn12 15.8%
Cc1cc(NC(=O)CSCC(=O)Nc2cc(C(F)(F)F)ccc2N2CCCC2)no1 4.79%
Nc1ncnc2c1ncn2CCOc1ccccc1 3.18%
O=C(N/N=C/c1cc(Cl)c(O)c(Cl)c1)c1cc2c(ccc3ccccc32)o1 29.3%
O=C(N/N=C/c1ccc(O)c(Br)c1)c1cc2c(ccc3ccccc32)o1 -8.03%
O=C(CCc1ccccc1)NNC(=O)c1ccccc1F 10.9%
Cc1nc(C)c(-c2csc(Nc3ccc(F)cc3)n2)s1 6.12%
Cc1ccc(Nc2nc(-c3sc(C)nc3C)cs2)cc1 3.8%
COc1ccc(/C(C)=N\NC(=O)c2ccc3c(c2)OCO3)cc1OC 1.47%
Cc1c(NS(=O)(=O)c2cc(C(=O)NCCN(C)C)ccc2Cl)c(=O)n(-c2ccccc2)n1C 10.6%
C=CCN1C(=O)CSC1=Nc1ccc(O)cc1 27.9%
COc1ccc(N=C2SCC(=O)N2c2ccc(OC)cc2)cc1 13.7%
Cc1cccc(C(=O)NCC(=O)NCC2COc3ccccc3O2)c1 (centres undefined) 23.4%
CCOc1c(/C=C(\C#N)C(N)=O)c2ccccc2n1CC 3.23%
COc1ccc(Oc2nc3ccccc3n3cccc23)cc1 5.06%
CCc1ccc2[nH]c(=O)c(C(c3nnnn3CCOC)N3CCN(c4ccccc4)CC3)cc2c1 (centres undefined) 6%
CCc1ccc2[nH]c(=O)c(C(c3nnnn3CCOC)N3CCN(c4ccc(F)cc4)CC3)cc2c1 (centres undefined) 16.5%
CSCc1cc(N2CCOCC2)nc(-c2ccccc2)n1 9.12%
O=C(Cc1ccc([N+](=O)[O-])cc1)c1c(O)cc(O)cc1O 28%
O=C(CN1C(=O)c2ccccc2S1(=O)=O)Nc1ccccc1 18.1%
COC(=O)CSC1=NS(=O)(=O)c2ccccc21 5.69%
NS(=O)(=O)c1ccc(NC(=O)c2cccc(N3C(=O)c4ccccc4C3=O)c2)cc1 7.91%
COC(=O)CCC(=O)Nc1ccc(N=Nc2ccccc2)cc1 8.53%
COc1ccc(-c2nc(-c3ccccc3)[nH]c(=O)c2C#N)cc1 9.65%
Clc1cc(Cl)cc(C2=NC(Cc3ccccc3)CO2)c1 (centres undefined) 4.6%
COc1ccc(C2C(C#N)=C(N)N(N(C)C)C3=C2C(=O)CCC3)cc1 (centres undefined) 6.69%
COc1ccc(C[C@H]2COC(=O)[C@@H]2Cc2ccc(OC3OC(CO)C(O)C(O)C3O)c(OC)c2)cc1OC (some centres undefined) 11.3%
COc1cc(/C=C/CO)ccc1O[C@@H]1O[C@H](CO)[C@@H](O)[C@H](O)[C@H]1O 1.74%
CCCCOc1ccc(C(=O)NCC(=O)N2CCN(Cc3ccc4c(c3)OCO4)CC2)cc1 14%
COc1ccc(NC(=O)COc2ccc(C)cc2)c([N+](=O)[O-])c1 5.55%
O=C(NCCOCCNC(=O)OCc1ccccc1)OCc1ccccc1 24.2%
CCOC(=O)c1c(NC(C)=O)sc2c(O)c(Br)ccc12 12.8%
CCOC(=O)c1c(NC(C)=O)sc2c(OC)c(Br)ccc12 1.77%
Cc1cc(C)c(C)c(OCCOCCNCc2ccccc2)c1 -32.9%
COc1ccc(NC(=O)CN(C)Cc2c(F)cccc2Cl)cc1S(=O)(=O)N1CCCCC1 4.49%
CN1C(=O)SC(Nc2ccc(F)cc2)C1=O (centres undefined) 20.7%
CN1C(=O)SC(Nc2ccccc2)C1=O (centres undefined) 5.64%
CCN(CC)S(=O)(=O)c1cccc(-c2cn3cc(C)ccc3n2)c1 8.06%
O=C(NCCC1CCCCN1S(=O)(=O)c1ccccc1)C(=O)NCc1ccncc1 (centres undefined) 4.13%
COc1ccc(-c2cc(C(F)(F)F)nc(N3CCN(C)CC3)n2)cc1 1.63%
C/C(=N/NC(=O)CSc1nc2ccccc2n1C)c1ccncc1 1.08%
CC(=O)Nc1ccc(NC(=O)CSc2nc3ccccc3o2)cc1 5.88%
C/C(=N\NC(=O)CSc1nc2ccccc2o1)c1cccc(O)c1 14.6%
C/C(=N/NC(=O)CSc1nc2ccccc2n1C)c1ccco1 -1.06%
